Pf Dd2 growth: Plasmodium falciparum Dd2 growth inhibition; 120,000 tested, 4.3% active; P. falciparum Dd2 growth, SYBR Green, 72 h; Potency, µM (doses to about 28.9 µM), for the others: at the highest dose activity, negative = inhibition, usual class: inhibitors; active = well fitted inhibition curve with a large enough effect;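 also: plate controls were DMSO vehicle for no effect and reference drug for full effect; nearly all actives have a fitted effect of over 65% in size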
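Readout: SYBR Green fluorescence, 485 nm excitation, 535 nm emission, after ~16 h lysis at 37C. Before that, Dd2-infected red cells (2.5% hematocrit) grew 72 h with compound, 29 uM top final concentration.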
* hit, by the source's call; i = inactive; ! = a repeat was not active; [ ] = another dose, or the depositor's remark. Only a selection was taken, and hits are over-represented in it overall. Potency is read from the fitted curve at half-maximal effect.

SMILES | Pf Dd2 growth
CCN(CC)C(=O)C[C@@H]1CCNC[C@@H]1Cc1cc(-c2ccccn2)on1 | -17.2%[44.1 µM]
Cc1ccc(OCC(=O)N2CCC(Cc3nc(-c4ccccc4)no3)CC2)cc1 | i
COc1ccc(CCc2nc3nccc(-c4ccc(OC)c(OC)c4)n3n2)cc1OC | 12.6µM*
COc1cc(CN2CCC[C@H]2c2nc(-c3ccc(-c4ccncc4)nc3)no2)cc(OC)c1OC | 5.01µM*
CC1(C)[C@H]2CC[C@@H](CNC(=O)c3ccncc3)[C@@H]1C2 | -11.7%[44.1 µM]
O=C(NC1CCCCC1)C1CCN(c2cn[nH]c(=O)c2)C1 (stereo not drawn) | -5.4%
O=C1c2[nH]nc(-c3ccccc3O)c2C(c2cccc(Br)c2)N1Cc1ccncc1 (stereo not drawn) | -4.4%
OCc1ccc(CN[C@H]2[C@H](O)[C@@H](N3CCC(Cc4ccccc4)CC3)[C@@H]3OC[C@H]2O3)o1 | i
Fc1ccc2nc([C@H]3CCN(Cc4ncc[nH]4)C3)[nH]c2c1 | i
COc1ccc(-c2cnc([C@@H]3COCCN3Cc3ccncc3)[nH]2)cc1 | i
COCCN1C(=O)N(C)C(=O)C12CCN(CCc1ccccc1)C2 (stereo not drawn) | 52.5%
OCC1(Cc2ccccc2Cl)CCN(Cc2cc3ccccc3o2)CC1 | 8.91µM*
CSc1nccc(N2CCC3(CC2)CC(=O)N(CC(C)C)C3)n1 | -24.6%
COc1ccc(Cl)cc1NC(=O)CSC1=Nc2ccccc2C2=NC(CCC(=O)NCc3ccc(F)cc3)C(=O)N12 (stereo not drawn) | -22.8%
Cc1nc([C@@H]2CN(C(=O)c3nn(C)c4ccccc34)C[C@H]2C(N)=O)n[nH]1 | 6.5%
CS(=O)(=O)N1CCCN(Cc2ccccn2)CCNC(=O)CC1c1ccccc1 (stereo not drawn) | -5.1%
COc1ccccc1N=c1scc(-c2ccc(S(=O)(=O)N3CCCC3)cc2)n1C | 10µM*
Cc1cccc2ncc(C(=O)NCc3cc4n(n3)CCCNC4)c(=O)n12 | 3.0%
O=C(CCC1CCN(S(=O)(=O)c2ccccc2)CC1)N1CCOCC1 | -18.4%
Cc1noc(-c2ccn3c(CNC(=O)c4cccc(F)c4)nnc3c2)n1 | i
CC(=O)Nc1ccc([C@@H](O)[C@H]2COCC(=O)N2CCCc2ccccc2)cc1 | i
O=C1c2cc(N3CCOCC3)nc(-c3cccc(O)c3)c2CN1CC(F)(F)F | 2.82µM*
O=C(CCn1ccc(=O)[nH]c1=O)N1CCC(c2[nH]ncc2-c2ccccc2)CC1 | 8.9%
Fc1ccc(C2Cn3nnc(-c4nc(-c5cccc(Br)c5)no4)c3CO2)cc1 (stereo not drawn) | 8.5%
COc1cccc(CNC(=O)c2cc3c(s2)-c2ccccc2OC3)c1 | 17.5%
SMILES | Pf Dd2 growth
COc1ccc(-c2[nH]nc3ncc(-c4ccccc4O)nc23)c(C)c1 | i
CCN1C(=O)c2ccccc2Sc2ccc(NC(=O)N3CCN(c4cc(C)ccc4C)CC3)cc21 | -12.3%
COc1ccc(-c2nc(C)nc3c2CN(C(=O)c2ccccc2F)CC3)cc1 | -7.9%
COc1cccc(-c2nn3c(=O)cc(CN4CCN(C(=O)COc5ccccc5C)CC4)nc3s2)c1 | 11.2µM*
O=C(NCc1cccc(F)c1)c1cnc2c(c1)N(C(=O)Cc1cccc(C(F)(F)F)c1)CCC2 | 12.9%
Cc1cc(F)ccc1OCC(=O)c1ccc2c(c1)N(CC(=O)NC1CCCCC1)C(=O)CO2 | -10.9%
COc1ccc(NC(=O)N2CC[C@H]3CC(=O)N(CCN4CCNC4=O)CC[C@H]3C2)cc1 | 44.2%[44.1 µM]
CCOC(=O)c1ccc(NC(=O)CCc2c(C)nc3cc(-c4ccc(OC)cc4OC)nn3c2C)cc1 | 5.01µM*
O=C(Cn1nc(-c2ccc(Cl)cc2)c2ccccc2c1=O)Nc1cccc(C(F)(F)F)c1 | 16.1%
Cc1ccc(C(=O)NC[C@H]2O[C@@H](CC(=O)NCCN3CCOCC3)[C@H](O)[C@@H]2O)cc1 | 17.2%[44.1 µM]
CN(C1CCOCC1)C1CCN(C(=O)c2ccn[nH]2)CC1 | 14.0%
COc1ccc(CN2C(=O)[C@@H]3C[C@@H](O)CN3C3(CN(Cc4cccnc4)C3)C2=O)cc1 | -16.4%[44.1 µM]
COc1ccc(CNC(=O)CC[C@]23CC[C@](C)(O)C[C@H]2C(C)(C)C[C@@H]3NCc2ccccn2)cc1 | 7.94µM*
COc1ccc(OC)c(CNC(=O)c2ccc3c(c2)c(C)c(C)n3C)c1 | -17.2%
CN1Cc2cccn2CC1CNC(=O)c1cnn(C)c1 (stereo not drawn) | -9.7%
CC(=O)N[C@@H]1CN(C(=O)CCCc2ccc(F)cc2)C[C@H]1C(C)C | -2.9%
Cc1ccc(CCNC(=O)c2ccc3c(c2)N(Cc2cccc(C)c2)C(=O)c2ccccc2S3(=O)=O)cc1 | -2.4%
COc1ccc2c(c1)CN(C1CCC(CO)CC1)CC[C@H]1COC(=O)N21 (stereo partly drawn) | -11.0%[44.1 µM]
O=C(NCc1cccnc1)c1nc(-c2ccc(F)cc2)c2cnccn12 | -4.8%
Cc1ccc(Oc2c(C(F)(F)F)oc3c(CN4CCCCC4C)c(O)ccc3c2=O)cc1 (stereo not drawn) | -29.5%
Oc1ccccc1-c1cc(-c2cccnc2)c2cncn2c1 | 0.355µM*
Cc1noc(C)c1-c1cc2cc(CO)oc2c(NCc2cccc(F)c2)n1 | i
Cc1cccc(-n2ncc(C(=O)N3CCN(c4ccc(C)cc4C)CC3)c2C2CCN(C(=O)OC(C)(C)C)CC2)c1 | -25.4%
C[C@@]1(O)CCN(Cc2ccc(Br)o2)C[C@H]1N1CCCC1 | -22.1%[5.79 µM]
CCn1c(-c2ccccc2)nn(CC(=O)NCc2ccc3nonc3c2)c1=O | 0.8%
SMILES | Pf Dd2 growth
O=C(c1ccc2c(c1)N(Cc1c(F)cccc1Cl)C(=O)c1ccccc1S2)N1CCC2(CC1)OCCO2 | 10µM*
Cc1cccc(-c2nc3cc(C)ccc3cc2CN2CCN(CCCO)CC2)c1 | i
O=C1NC[C@@H](CCC(=O)N2CCCC2)N2C[C@@H](NCc3ccc(CO)o3)C[C@@H]12 | 32.7%[44.1 µM]
CC1=C[C@@H](CO)[C@H](C(C)C)C[C@H]1CC(=O)N1CCN(CCO)CC1 | i
CC1=C[C@@H](CNCc2ccccn2)[C@H](C(C)C)C[C@H]1Cc1nnc(-c2ccccc2F)o1 | 3.16µM*
Cc1cc(C)n(CCC(=O)NCC23CCC=C2N(CC2CC2)C(=O)CC3)n1 (stereo not drawn) | -16.7%
CN(C)Cc1nnc(C2CCN(C(=O)CCCn3cncn3)CC2)n1C | -12.6%
O=C(NC1CCCC1)N1CCC2(C1)C(=O)N(CCc1ccccc1)c1ccccc12 (stereo not drawn) | 7.94µM*!
CCOC(=O)c1c(C)oc2nc(C)nc(N(C)Cc3ccccc3)c12 | 12.6µM*
CCN1C(=O)CCN(C(=O)c2cccnc2C)CC12CCOCC2 | 12.8%
FC(F)(F)c1ccc2nc([C@H]3CCN(Cc4ncc[nH]4)C3)[nH]c2c1 | i
Cc1cc(C[C@@H]2COC[C@@H]2NC(=O)c2cc(C)oc2-c2ccccc2)on1 | 9.9%
O=C(NC1C[C@H]2CC[C@@H](C1)N2C(=O)c1ccn[nH]1)c1ccncc1 (stereo partly drawn) | 10.0%
O=c1c2nc(Nc3ccccc3)ccc2ncn1-c1ccccc1 | i
Cc1nnc(-c2cc(C(=O)NCCc3ccccc3)ccn2)n1Cc1cccnc1 | i
CN(C)C[C@@H]1CN(C)C[C@H]1NS(=O)(=O)c1ccc2c(c1)CCCC2 | 3.16µM*
Cc1ccc(O)c(NC(=O)c2ccc(Br)c(S(=O)(=O)N3CCCCC3)c2)c1 | 6.31µM*
O=C(CSc1c2c(nc3cc(Cl)ccc13)CCCC2)N1CCN(c2ccccc2)CC1 | 11.2µM*
COc1ccc(Cl)cc1NC(=O)c1c(NCc2ccc(C)o2)sc2c1CCCCC2 | 14.1µM*
CCC(CC)NC(=O)C1Cn2cccc2C(=O)N1C (stereo not drawn) | 58.6%
Cc1cc2nc3n(c(=O)c2n1CC(=O)Nc1cccc(Cl)c1)CCCC3 | -24.5%

Assay outcomes: PubChem BioAssay, National Center for Advancing Translational Sciences (NCATS)
